Experimental findings from PubChem BioAssay are described below.

Molecules are shown by their SMILES. Activity calls are given as the source filed them. Unless noted, no rule for the calls is given here.

Experiment [1] can be described thus: anti-His antibody binders, primary screen, artefact control for SMM control protein annotation, biochemical, small-molecule microarray, 635 nm fluorescence (AID 1128).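 Also: score merges feature fluorescence with signal-to-noise for each printed compound spot.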 To be noted: anti-His Alexa647 antibody binding, higher = more signal.
Experiment [2] concerns Human papillomavirus type 1a E7 protein (residues 1-88). In words: HPV1a E7 small-molecule binders, primary screen, biochemical, small-molecule microarray, residues 1-88, 635 nm (AID 1129). Conditions: small-molecule microarray binding, fluorescence 635 nm; higher = more signal.
Experiment [3] has as its target Focal adhesion kinase 1 (Homo sapiens) (UniProt Q05397). In words: small-molecule microarray binders of FAK, primary screen, biochemical, 635/667 nm fluorescence, BSA, DTT (AID 1130).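 Also: composite of spot emission at 667 nm and signal to noise over triplicate slides.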 To be noted: PTK2 binding, 635 nm fluorescence, higher = more signal.
Experiment [4] deals with Fibrinogen (Alexa647-labelled). In words: fibrinogen binders on compound microarrays, profiling panel, artefact control for SMM control-protein annotation, biochemical, small-molecule microarray, 635/667 nm fluorescence (AID 1131).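 Also: z-score merges 667 nm fluorescence with per-spot signal-to-noise over triplicate slides.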 To be noted: fibrinogen-A647 binding fluorescence, higher = more signal.
Experiment [5] has as its target Follistatin (Homo sapiens) (UniProt P19883). In words: follistatin binders on small-molecule microarrays, primary screen, biochemical, small-molecule microarray, 635/667 nm fluorescence (AID 1132). Conditions: FST binding, 635 nm fluorescence, higher = more signal.
In experiment [6] the target is Fibroblast growth factor 2 (Homo sapiens) (UniProt P09038). In words: FGF2 binders on small-molecule microarrays, primary screen, biochemical, small-molecule microarray, 635/667 nm fluorescence (AID 1133). Conditions: small-molecule microarray binding, FGF2, fluorescence 635/667; higher = more signal.
Sequence of Fibroblast growth factor 2 (Homo sapiens) (P09038 whole entry, looked up): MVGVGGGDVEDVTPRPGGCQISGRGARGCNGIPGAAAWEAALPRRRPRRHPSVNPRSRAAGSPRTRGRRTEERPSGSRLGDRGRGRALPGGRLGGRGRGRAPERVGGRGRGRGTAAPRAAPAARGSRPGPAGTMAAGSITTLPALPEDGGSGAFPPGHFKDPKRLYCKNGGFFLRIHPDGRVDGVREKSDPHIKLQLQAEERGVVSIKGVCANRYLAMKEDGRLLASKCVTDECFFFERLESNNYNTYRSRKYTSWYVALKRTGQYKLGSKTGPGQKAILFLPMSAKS
Experiment [7] is described as follows: mitochondrial membrane potential change in A549 cells, profiling panel, cell-based, JC-1 fluorescence, basal, 24 h, 100 nL (AID 1138).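 Also: A549 lung adenocarcinoma cells under basal conditions with no added stimulus; test concentration not given here.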 Conditions: higher = more signal.
The test system of a further experiment is Lefty1. In words: Lefty1 binders on small-molecule microarrays, primary screen, biochemical, small-molecule microarray, 635/667 nm fluorescence (AID 1139). To be noted: small-molecule microarray binding, fluorescence 635/667; higher = more signal.
Experiment [8] has as its system wheat germ agglutinin (Triticum aestivum), Alexa647-labelled. In words: wheat germ agglutinin binders on compound microarrays, profiling panel, artefact control for SMM control-protein annotation, biochemical, small-molecule microarray, 635/667 nm fluorescence (AID 1140).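 Also: score merges 667 nm feature emission with signal to noise over triplicate slides.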 Conditions: WGA-A647 binding, 635 nm fluorescence, higher = more signal.
Experiment [9] has as its target Luciferin 4-monooxygenase (Photinus pyralis) (UniProt P08659). In words: firefly luciferase enzyme inhibitors, primary screen, biochemical, luminescence, purified enzyme, 2006 set (AID 1141).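 Also: cell-free assay with purified firefly luciferase at 100 ng per well in PBS; test concentration not given here.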 Conditions: SteadyGlo luminescence, 30 min, higher = more signal, called active from +8 up or from −8 down.
For experiment [10], the system named is Wnt5a (protein binding on small-molecule microarray). In words: Wnt5a binders on small-molecule microarray, primary screen, biophysical, 635/667 nm fluorescence (AID 1142).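 Also: fluorescence read at 667 nm with signal to noise per printed feature.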 Conditions: 635 nm fluorescence, higher = more signal.
Experiment [11] can be described thus: cell viability in Huh7 cells, primary screen, cytotoxicity control for HCV replication inhibitor project, CellTiter-Glo luminescence, basal, 48 h (AID 1143).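 Also: Huh7 hepatoma cells carrying a hepatitis C replication reporter with no stimulus; test concentration not given here.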 Conditions: Huh7 HCV replicon, higher = more signal, called active from +8 up or from −8 down. (In general: Cellular ATP, detected with luciferase, serves as a proxy for viable cell number.)
Experiment [12] can be described thus: P. aeruginosa biofilm formation inhibitors, primary screen, PAO1 strain, BacTiter-Glo luminescence, LB-PBS (AID 1144). To be noted: 12 h, higher = more signal.
Experiment [13] can be described thus: CREB reporter modulators without forskolin, primary screen, cell-based, PC12, CRE-LacZ reporter, unstimulated (AID 1145). Conditions: no forskolin, luminescence, 4.5 h, higher = more signal, called active from +8 up or from −8 down.
A short description of experiment [14]: CREB reporter modulators under forskolin, primary screen, cell-based, PC12, CRE-LacZ reporter, forskolin-stimulated (AID 1146).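 Also: PC12 cells with 6xCRE LacZ reporter stimulated by forskolin 10 µM; beta-galactosidase reporter signal reflecting CREB driven transcription.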 To be noted: luminescence, 4.5 h, higher = more signal, called active from +8 up or from −8 down.
Experiment [15] concerns the target Streptavidin (Streptomyces avidinii) (UniProt P22629). In words: streptavidin binders on small-molecule microarray, primary screen, artefact control for SMM compound annotation, biophysical, 635/667 nm fluorescence (AID 1147).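 Also: signal reflects streptavidin binding to arrayed compounds as a control protein.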 To be noted: streptavidin binding, higher = more signal.
Experiment [16] can be described thus: small-molecule binders of probe aInhba, primary screen, biochemical, small-molecule microarray, 635/667 nm fluorescence (AID 1148).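 Also: score merges 667nm spot fluorescence with signal-to-noise for antibody binding to printed compounds.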 Conditions: higher = more signal.
Experiment [17] addresses Torsin-1A (Homo sapiens) (UniProt O14656). In words: torsin A binders from cell lysate, primary screen, small-molecule microarray, wild-type, 635/667 nm (AID 1149). Conditions: COS7 hTOR1A-WT lysate, 635 nm fluorescence, higher = more signal.
Experiment [18] shares this target. In words: small-molecule binders of mutant TOR1A in lysate, primary screen, cell lysate, small-molecule microarray, COS7 lysate, 635/667 nm fluorescence (AID 1150).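 Also: score pools 667 nm emission and signal to noise measuring lysate protein binding.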 Conditions: COS7 hTOR1A mutant lysate, 635 nm fluorescence, higher = more signal.
In experiment [19] the test system is Sonic hedgehog protein (Shh). In words: small-molecule binders of Shh protein, primary screen, biochemical, small-molecule microarray, 635/667 nm fluorescence (AID 1151).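 Also: Shh protein binding to compounds spotted on small-molecule microarray slides; score combines spot fluorescence intensity with signal-to-noise across triplicate slides.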 Conditions: small-molecule microarray binding, 635 nm fluorescence; higher = more signal.

Sequence of Luciferin 4-monooxygenase (Photinus pyralis) (P08659 whole entry, looked up): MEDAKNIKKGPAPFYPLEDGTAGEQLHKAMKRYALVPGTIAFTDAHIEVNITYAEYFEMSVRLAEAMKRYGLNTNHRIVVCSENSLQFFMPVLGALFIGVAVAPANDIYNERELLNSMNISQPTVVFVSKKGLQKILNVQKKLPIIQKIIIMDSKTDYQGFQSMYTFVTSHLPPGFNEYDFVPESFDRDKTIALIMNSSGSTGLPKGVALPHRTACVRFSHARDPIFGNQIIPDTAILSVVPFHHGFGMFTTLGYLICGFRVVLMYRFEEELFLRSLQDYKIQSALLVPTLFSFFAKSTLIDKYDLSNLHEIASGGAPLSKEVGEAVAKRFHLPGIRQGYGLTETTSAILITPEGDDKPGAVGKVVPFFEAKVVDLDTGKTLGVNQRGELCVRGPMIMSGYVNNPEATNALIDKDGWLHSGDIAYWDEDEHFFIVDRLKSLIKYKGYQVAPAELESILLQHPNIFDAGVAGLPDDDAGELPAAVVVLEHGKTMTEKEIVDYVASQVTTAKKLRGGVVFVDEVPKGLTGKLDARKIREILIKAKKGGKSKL
Sequence of Torsin-1A (Homo sapiens) (O14656 whole entry, looked up): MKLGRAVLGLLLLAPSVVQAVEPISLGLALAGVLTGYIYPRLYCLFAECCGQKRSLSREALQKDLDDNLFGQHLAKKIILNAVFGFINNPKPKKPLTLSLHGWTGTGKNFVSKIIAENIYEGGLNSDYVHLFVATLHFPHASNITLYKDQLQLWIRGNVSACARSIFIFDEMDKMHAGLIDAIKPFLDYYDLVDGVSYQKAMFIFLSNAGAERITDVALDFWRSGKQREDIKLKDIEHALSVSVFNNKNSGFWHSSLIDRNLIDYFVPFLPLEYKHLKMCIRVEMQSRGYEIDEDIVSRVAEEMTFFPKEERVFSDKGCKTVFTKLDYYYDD
Sequence of Streptavidin (Streptomyces avidinii) (P22629 whole entry, looked up): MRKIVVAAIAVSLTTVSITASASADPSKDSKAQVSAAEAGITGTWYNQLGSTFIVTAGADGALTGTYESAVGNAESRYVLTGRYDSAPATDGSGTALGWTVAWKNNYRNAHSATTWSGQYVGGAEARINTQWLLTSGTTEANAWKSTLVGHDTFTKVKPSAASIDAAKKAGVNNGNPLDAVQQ
Sequence of Focal adhesion kinase 1 (Homo sapiens) (Q05397 whole entry, looked up): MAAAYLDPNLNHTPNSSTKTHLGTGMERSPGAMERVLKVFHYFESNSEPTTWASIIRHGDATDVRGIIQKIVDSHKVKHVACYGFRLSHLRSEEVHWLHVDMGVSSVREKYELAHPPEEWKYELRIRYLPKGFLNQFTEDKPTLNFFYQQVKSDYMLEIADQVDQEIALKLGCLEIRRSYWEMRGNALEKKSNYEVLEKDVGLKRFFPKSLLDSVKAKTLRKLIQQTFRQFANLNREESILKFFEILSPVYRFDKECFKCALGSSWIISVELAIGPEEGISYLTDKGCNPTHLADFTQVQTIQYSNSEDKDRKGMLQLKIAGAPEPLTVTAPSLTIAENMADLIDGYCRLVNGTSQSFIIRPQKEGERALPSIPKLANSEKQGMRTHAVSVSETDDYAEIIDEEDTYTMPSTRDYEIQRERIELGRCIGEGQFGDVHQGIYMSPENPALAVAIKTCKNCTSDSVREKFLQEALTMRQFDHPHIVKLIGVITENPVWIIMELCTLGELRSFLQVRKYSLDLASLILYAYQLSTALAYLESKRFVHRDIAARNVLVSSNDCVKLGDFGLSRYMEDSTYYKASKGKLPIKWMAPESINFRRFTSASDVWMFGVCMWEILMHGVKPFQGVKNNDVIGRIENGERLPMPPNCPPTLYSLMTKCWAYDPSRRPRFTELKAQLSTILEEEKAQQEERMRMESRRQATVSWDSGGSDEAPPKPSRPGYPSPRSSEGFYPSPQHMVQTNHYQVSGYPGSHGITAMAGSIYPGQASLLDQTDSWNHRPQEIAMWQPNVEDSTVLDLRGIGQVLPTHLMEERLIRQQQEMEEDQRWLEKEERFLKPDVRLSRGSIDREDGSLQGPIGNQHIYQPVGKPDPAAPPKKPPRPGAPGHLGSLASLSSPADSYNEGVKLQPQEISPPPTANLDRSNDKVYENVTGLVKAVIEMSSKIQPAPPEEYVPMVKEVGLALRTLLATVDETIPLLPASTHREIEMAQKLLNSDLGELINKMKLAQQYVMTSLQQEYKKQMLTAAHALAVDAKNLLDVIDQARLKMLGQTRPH
Sequence of Follistatin (Homo sapiens) (P19883 whole entry, looked up): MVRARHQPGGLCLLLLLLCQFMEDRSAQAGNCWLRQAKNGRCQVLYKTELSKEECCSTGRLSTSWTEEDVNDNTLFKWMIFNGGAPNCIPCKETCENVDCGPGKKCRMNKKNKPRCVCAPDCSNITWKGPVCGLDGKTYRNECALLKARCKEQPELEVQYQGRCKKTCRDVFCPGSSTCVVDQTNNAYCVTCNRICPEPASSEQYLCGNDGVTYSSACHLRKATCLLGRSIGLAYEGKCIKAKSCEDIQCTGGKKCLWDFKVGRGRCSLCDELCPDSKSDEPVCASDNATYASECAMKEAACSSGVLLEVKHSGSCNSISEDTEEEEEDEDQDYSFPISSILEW

Take `O=C(O)[C@@]1(Cc2ccccc2)COC(c2ccc(OCCCO)cc2)=N1`: the composite z-score in experiment [1] was -0.951; in experiment [2] it was -0.915; in [3] it was -0.375; in experiment [4] it was -2.33; in experiment [5], 0.24; in experiment [6], -0.33. In addition, the composite z-score was -1.18 with Lefty1; -0.723 in experiment [8]; 0.0416 in [10]; -0.345 in [15]; -0.252 in experiment [16]; -0.162 with Torsin-1A (Homo sapiens) [17]. Also, the results for the composite z-score (with Torsin-1A (Homo sapiens) [18]; in experiment [19]) were 1.52 and -0.555, respectively. Also, the z-score is 0.315 in experiment [7]; -3.65 (inactive) in experiment [9]; 0.621 (inactive) in experiment [11]; 0.498 (inactive) in experiment [12]; -0.277 (inactive) in experiment [13]; 0.0685 (inactive) in experiment [14].
For `C=CCC(OC(C)=O)[C@@H]1[C@@H](N(Cc2cccc3ccccc23)C(=O)Cc2ccc(F)cc2)c2cc(OCCCO)ccc2N1C(=O)Cc1ccc(OC)cc1` (stereo not given in full), the composite z-score in [1] was -0.241; in [2], -0.0072; in [3] it was -0.142; in experiment [4], 0.766; in experiment [5], 0.532; in experiment [6], -0.109. For the same compound, the composite z-score with Lefty1 was 0.391; in [8] it was 0.672; in experiment [10], -0.0124; in experiment [15], 0.227; in [16], -0.102; in the experiment with Torsin-1A (Homo sapiens) [17] it was -0.149. Also, the figures for the composite z-score (in the experiment with Torsin-1A (Homo sapiens) [18]; in experiment [19]) were -0.137 and 0.309, respectively. The z-score was -0.189 in [7]; 0.678 (inactive) in [9]; -0.627 (inactive) in experiment [11]; -0.945 (inactive) in experiment [12]; -0.579 (inactive) in experiment [13]; -0.374 (inactive) in [14].
On to `C=CC[C@]1(C(=O)N2CCOCC2)N=C(c2ccc(OCCCO)cc2)O[C@H]1c1ccccc1CN=[N+]=[N-]`, for which the composite z-score in experiment [1] was 1.82; in experiment [2], 1.21; in experiment [3] it was 0.88; in experiment [4] it was 0.97; in experiment [5], 1.28; in experiment [6] it was 0.95. Besides, the composite z-score in the experiment with Lefty1 was 1.05; in [8], 0.845; in [10] it was 0.662; in [15] it was 1.06; in experiment [16], 0.455; in the experiment with Torsin-1A (Homo sapiens) [17], 0.689. In addition, the composite z-score with Torsin-1A (Homo sapiens) [18] amounted to 1.1; in experiment [19], 0.871. For the same compound, the z-score in experiment [7] was 1.64; in experiment [9], -1.46 (inactive); in [11] it was -3.25 (inactive); in experiment [12] it was 0.112 (inactive); in experiment [13], 3.51 (inactive); in experiment [14], -0.745 (inactive).
For the compound `C=CCC(OC(C)=O)[C@@H]1[C@@H](N(Cc2ccc(-c3ccccc3)cc2)C(=O)Cc2ccc(OC)cc2)c2cc(OCCCO)ccc2N1C(=O)c1ccc(-c2ccccc2)cc1` (stereo not given in full), the composite z-score was -0.163 in [1]; 0.152 in experiment [2]; 0.855 in [3]; 0.137 in [4]; 0.409 in experiment [5]; -0.0805 in experiment [6]. Besides, the composite z-score was 0.182 in the experiment with Lefty1; 0.495 in [8]; 0.0546 in experiment [10]; -0.0206 in experiment [15]; -0.0018 in experiment [16]; 0.0765 with Torsin-1A (Homo sapiens) [17]. Further, the results for the composite z-score (with Torsin-1A (Homo sapiens) [18]; in [19]) were 0.0644 and 1.16, respectively. The z-score in experiment [7] is 2.32; in [9], -0.663 (inactive); in [11], -1.56 (inactive); in experiment [12], 0.148 (inactive); in experiment [13] it was 1.34 (inactive); in experiment [14], -0.522 (inactive).
For the compound `CCCC=C(CCC)[C@@H](NS(=O)(=O)c1ccccc1)c1ccc(C(F)(F)F)cc1`, the composite z-score in experiment [1] was 0.438; in experiment [2] it was 1.21; in [3], 1.03; in experiment [4], 0.979; in [5] it was 0.831; in experiment [6], -0.0779. Also, the composite z-score with Lefty1 was 0.219; in experiment [8], 0.72; in experiment [10] it was 0.135; in experiment [15], 1.33; in experiment [16], 0.105; with Torsin-1A (Homo sapiens) [17], 0.354. The composite z-score with Torsin-1A (Homo sapiens) [18] was determined as 0.56; in [19] it was 0.0898. In addition, the z-score was -1.64 in [7]; 2.08 (inactive) in [9]; -1.21 (inactive) in [11]; 0.514 (inactive) in experiment [12]; 0.0007 (inactive) in [13]; 1.11 (inactive) in [14].
